The values that follow come from PubChem BioAssay AID2284362 (EPA ToxCast).

Records with an inconclusive call do not appear. The source made the active and inactive calls. The calls were made as follows: active = hit-call score of the fitted dose curve at least 0.9, where 1 is the maximum; inconclusive = response in the unintended direction; inactive = score below 0.9.

The nature of the test: CCTE_Mundy_HCI_iCellGABA_NOG_NeuriteCount: CCTE's Neurite Outgrowth Assay in iCellGABA cells for Neurite Count, Mundy Lab. As to the method:
CCTE_Mundy_HCI_iCellGABA_NOG is a multiplexed, cell-based-readout assay that uses iCell GABANeurons from FUJIFILM Cellular Dynamics, Inc. (FCDI), human GABAergic enriched neurons derived from induced pluripotent stem (iPS) cells, with measurements taken at 50.33 hours after chemical dosing in a microplate: 96-well plate.CCTE_Mundy_HCI_iCellGABA_NOG_NeuriteCount is one of four components of the CCTE_Mundy_HCI_iCellGABA_NOG assay. It measures neurite outgrowth related to number of neurites using High Content Imaging of fluorescently labelled markers.Data from the assay component CCTE_Mundy_HCI_iCellGABA_NOG_NeuriteCount was analyzed at the endpoint CCTE_Mundy_HCI_iCellGABA_NOG_NeuriteCount in the positive analysis fitting direction relative to DMSO as the negative control and baseline of activity. Using a type of morphology reporter, loss-of-signal activity can be used to understand developmental effects.
Exposure starts 2 hours post-plating by adding 10 ul of the working solution to 90 ul of media in the wells for a 1/10 dilution. Forty-eight hours after chemical treatment cells are fixed by direct addition of 100 ul of warm (37C) Dulbecco's phosphate buffered saline (DPBS) fixative solution containing 8% paraformaldehyde, 8% sucrose, and 0.1% of 3 mg/ml Hoechst 33342 into each well. Primary antibodies are prepared by dilution in Immunocytochemical Staining Buffer (ISB), 10X Dulbecco's PBS, 0.1% Saponin, 5% Bovine Serum Albumin, 0.5% NaN3 (Sodium Azide) and betaIII-tubulin (rabbit anti-betaIII-tubulin, 1:800) followed by Alexa Fluor-488 secondary (1:500) to label neuronal cell bodies and neurites. A Cellomics ArrayScan VTi HCS Reader is used for automated image acquisition and analysis of neurite outgrowth.
`COP(=O)(OC)C(O)C(Cl)(Cl)Cl` (centres undefined): the call was inactive.
Same read-out and setting: with `COP(N)(=O)SC` (centres undefined) the entry was “inactive”; with `CCCSP(=O)(OCC)Oc1ccc(Br)cc1Cl` (centres undefined), “inactive”.
Usually AC50 stands for the midpoint of the concentration-response curve, whichever way the signal moves. Consider `CCN(CC)c1nc(C)cc(OP(=S)(OC)OC)n1`, for which the AC50 is 89.1 µM (active).
For `CCOP(=S)(OCC)SCSC(C)(C)C`, the AC50 was 81.4 µM (active).
For `CCOP(=S)(Oc1cnc(C(C)(C)C)nc1)OC(C)C` (centres undefined), the call was inactive.
The same measure, in the same setting: with `CNC(=O)CSP(=O)(OC)OC` the entry was “inactive”; with `COP(=O)(NC(C)=O)SC` (centres undefined), “inactive”.
The same measure, in the same setting: in the case of `COP(=O)(OC)OC=C(Cl)Cl` it was “inactive”.
Regarding `CCOC(=O)CC(SP(=S)(OC)OC)C(=O)OCC` (centres undefined), the AC50 is 74.1 µM (active).
Take `CCOP(=S)(OCC)Oc1nc(Cl)c(Cl)cc1Cl`: the concentration at half-maximal activity (AC50) was 30.1 µM (active).
Take `CCOP(=O)(SC(C)CC)N1CCSC1=O` (centres undefined): the result was inactive.
With `CCCCSP(=O)(SCCCC)SCCCC`, the concentration at half-maximal activity (AC50) is 65.2 µM (active).
Same read-out and setting: with `COP(=O)(OC)O/C(=C\Cl)c1cc(Cl)c(Cl)cc1Cl` the figure was 66.5 µM (active).
With `COP(=O)(OC)O/C(C)=C/C(=O)N(C)C`, the result was inactive.
As for `CCOP(=S)(OCC)Oc1cc(C)nc(C(C)C)n1`, the half-maximal activity concentration (AC50) was 76.5 µM (active).
For the molecule `CCOP(=O)(OCC)Oc1nc(Cl)c(Cl)cc1Cl`, the call was inactive.
On to `COP(=S)(OC)SCN1C(=O)c2ccccc2C1=O`, for which the AC50 was 74.2 µM (active).
On the same count and under the same terms, in the case of `CCOP(=S)(OCC)OC(Cl)C(Cl)(Cl)Cl` (centres undefined) it was 29.7 µM (active).
For the molecule `CNC(=O)CSP(=S)(OC)OC`, the molecule was classed as inactive.
Take `COP(=O)(OC)OC(Br)C(Cl)(Cl)Br` (centres undefined): the AC50 is 16.1 µM (active).
With `CCOC(=O)CC(SP(=O)(OC)OC)C(=O)OCC` (centres undefined), the molecule was classed as inactive.
Same read-out and setting: in the case of `CCOP(=S)(OCC)SCSCC` it was “inactive”.
`CCOP(=S)(OCC)Oc1ccc2c(C)c(Cl)c(=O)oc2c1`: the AC50 was 71.2 µM (active).
